Hit rate of the full screen: of about 5,500 compounds, about 2,000 (36%) were called active. About 18% were inconclusive and are not listed. This is one part of the list. Unmarked numbers belong to inactive results. No stated cut-off is given here; in the data, active means normalized growth mostly below about 0.91 (no sharp cut-off); inconclusive means no clear call, values can overlap the other calls; inactive means mostly above about 0.92.
Assay: chemical genetic growth profiling, strain panel (AID 1159580);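 further: tested at 20 µM; growth read once vehicle control cultures reached saturation at 30 °C; 1 = growth at the plate median or of vehicle wells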
Settings: growth OD

Cc1cc(O)c(C=O)c2c1C(=O)Oc1c(COC(=O)/C=C/C(=O)O)c(O)c(C(=O)O)c(C)c1O2
normalized growth (S. cerevisiae deletion strains, locus YJR043C, strain POL32, stronger effect = lower value): 0.954 | normalized growth (S. cerevisiae deletion strains, locus YJR066W, strain TOR1, stronger effect = lower value): 0.931 | normalized growth (S. cerevisiae deletion strains, locus YJR075W, strain HOC1, stronger effect = lower value): 0.962 | normalized growth (S. cerevisiae deletion strains, locus YKL009W, strain mrt4, stronger effect = lower value): 0.974 | normalized growth (S. cerevisiae deletion strains, locus YKL068W, stronger effect = lower value): 0.993 | normalized growth (S. cerevisiae deletion strains, locus YKL085W, strain MDH1 (second series), stronger effect = lower value): 0.991 | normalized growth (S. cerevisiae deletion strains, locus YKL085W, strain MDH1, stronger effect = lower value): 0.991 | normalized growth (S. cerevisiae deletion strains, locus YKL160W, strain elf1, stronger effect = lower value): 0.992 | normalized growth (S. cerevisiae deletion strains, locus YKR001C, strain vps1, stronger effect = lower value): 0.921 | normalized growth (S. cerevisiae deletion strains, locus YKR026C, strain gcn3, stronger effect = lower value): 0.985 | normalized growth (S. cerevisiae deletion strains, locus YKR091W, strain srl3, stronger effect = lower value): 1.01 | normalized growth (S. cerevisiae deletion strains, locus YLL001W, strain dnm1, stronger effect = lower value): 0.888 (active) | normalized growth (S. cerevisiae deletion strains, locus YLL026W, stronger effect = lower value): 1.01 | normalized growth (S. cerevisiae deletion strains, locus YLL041C, strain sdh2, stronger effect = lower value): 1 | normalized growth (S. cerevisiae deletion strains, locus YLR027C, strain aat2, stronger effect = lower value): 0.982 | normalized growth (S. cerevisiae deletion strains, locus YLR039C, strain RIC1, stronger effect = lower value): 0.933 | normalized growth (S. cerevisiae deletion strains, locus YLR058C, strain SHM2, stronger effect = lower value): 0.937 | normalized growth (S. cerevisiae deletion strains, locus YLR102C, strain apc9, stronger effect = lower value): 0.991 | normalized growth (S. cerevisiae deletion strains, locus YLR113W, strain HOG1, stronger effect = lower value): 0.984 | normalized growth (S. cerevisiae deletion strains, locus YLR221C, strain rsa3, stronger effect = lower value): 0.946 | normalized growth (S. cerevisiae deletion strains, locus YLR258W, strain gsy2, stronger effect = lower value): 0.987 | normalized growth (S. cerevisiae deletion strains, locus YLR262C, strain YPT6 (second series), stronger effect = lower value): 0.877 | normalized growth (S. cerevisiae deletion strains, locus YLR262C, strain YPT6, stronger effect = lower value): 0.936 | normalized growth (S. cerevisiae deletion strains, locus YLR268W, strain sec22, stronger effect = lower value): 0.924 | normalized growth (S. cerevisiae deletion strains, locus YLR320W, strain mms22, stronger effect = lower value): 0.959 | normalized growth (S. cerevisiae deletion strains, locus YLR330W, strain CHS5, stronger effect = lower value): 0.971 | normalized growth (S. cerevisiae deletion strains, locus YLR342W, strain FKS1 (second series), stronger effect = lower value): 0.98 | normalized growth (S. cerevisiae deletion strains, locus YLR342W, strain FKS1, stronger effect = lower value): 0.968 | normalized growth (S. cerevisiae deletion strains, locus YLR357W, strain rsc2, stronger effect = lower value): 0.841 (active) | normalized growth (S. cerevisiae deletion strains, locus YLR370C, strain arc18, stronger effect = lower value): 0.967 | normalized growth (S. cerevisiae deletion strains, locus YLR371W, strain rom2, stronger effect = lower value): 0.943 | normalized growth (S. cerevisiae deletion strains, locus YLR384C, strain iki3, stronger effect = lower value): 0.996 | normalized growth (S. cerevisiae deletion strains, locus YLR418C, strain cdc73, stronger effect = lower value): 0.883 | normalized growth (S. cerevisiae deletion strains, locus YML016C, strain PPZ1, stronger effect = lower value): 0.957 | normalized growth (S. cerevisiae deletion strains, locus YML032C, strain rad52, stronger effect = lower value): 1.01 | normalized growth (S. cerevisiae deletion strains, locus YML120C, strain ndi1, stronger effect = lower value): 1 | normalized growth (S. cerevisiae deletion strains, locus YML124C, strain tub3, stronger effect = lower value): 0.996 | normalized growth (S. cerevisiae deletion strains, locus YMR058W, strain fet3, stronger effect = lower value): 0.311 (active) | normalized growth (S. cerevisiae deletion strains, locus YMR078C, strain ctf18, stronger effect = lower value): 0.986 | normalized growth (S. cerevisiae deletion strains, locus YMR125W, strain sto1, stronger effect = lower value): 1.08 | normalized growth (S. cerevisiae deletion strains, locus YMR129W, stronger effect = lower value): 1.01 | normalized growth (S. cerevisiae deletion strains, locus YMR205C, strain PFK2, stronger effect = lower value): 0.998 | normalized growth (S. cerevisiae deletion strains, locus YMR223W, strain ubp8, stronger effect = lower value): 0.961 | normalized growth (S. cerevisiae deletion strains, locus YMR231W, strain pep5, stronger effect = lower value): 0.94 | normalized growth (S. cerevisiae deletion strains, locus YMR307W, strain GAS1, stronger effect = lower value): 0.72 | normalized growth (S. cerevisiae deletion strains, locus YNL067W, strain RPL9B, stronger effect = lower value): 0.92 | normalized growth (S. cerevisiae deletion strains, locus YNL071W, strain lat1, stronger effect = lower value): 1 | normalized growth (S. cerevisiae deletion strains, locus YNL183C, strain NPR1, stronger effect = lower value): 0.931 | normalized growth (S. cerevisiae deletion strains, locus YNL209W, strain ssb2, stronger effect = lower value): 0.804 (active) | normalized growth (S. cerevisiae deletion strains, locus YNL233W, strain BNI4, stronger effect = lower value): 0.967 | normalized growth (S. cerevisiae deletion strains, locus YNL248C, strain rpa49, stronger effect = lower value): 1.01 | normalized growth (S. cerevisiae deletion strains, locus YNL250W, strain rad50, stronger effect = lower value): 0.956 | normalized growth (S. cerevisiae deletion strains, locus YNL271C, strain bni1, stronger effect = lower value): 0.954 | normalized growth (S. cerevisiae deletion strains, locus YNL298W, strain CLA4, stronger effect = lower value): 0.966 | normalized growth (S. cerevisiae deletion strains, locus YNL307C, strain MCK1, stronger effect = lower value): 0.98 | normalized growth (S. cerevisiae deletion strains, locus YNL322C, strain KRE1 (second series), stronger effect = lower value): 1.04 | normalized growth (S. cerevisiae deletion strains, locus YNR049C, strain mso1, stronger effect = lower value): 0.995 | normalized growth (S. cerevisiae deletion strains, locus YNR052C, strain pop2, stronger effect = lower value): 0.963 | normalized growth (S. cerevisiae deletion strains, locus YOL012C, strain htz1): 0.751 | normalized growth (S. cerevisiae deletion strains, locus YOL147C, strain pex11, stronger effect = lower value): 0.994 | normalized growth (S. cerevisiae deletion strains, locus YOR001W, strain rrp6, stronger effect = lower value): 0.961 | normalized growth (S. cerevisiae deletion strains, locus YOR061W, strain CKA2, stronger effect = lower value): 0.95 | normalized growth (S. cerevisiae deletion strains, locus YOR069W, strain VPS5, stronger effect = lower value): 0.976 | normalized growth (S. cerevisiae deletion strains, locus YOR070C, strain gyp1, stronger effect = lower value): 0.988 | normalized growth (S. cerevisiae deletion strains, locus YOR080W, strain dia2, stronger effect = lower value): 1.02 | normalized growth (S. cerevisiae deletion strains, locus YOR083W, strain WHI5, stronger effect = lower value): 0.937 | normalized growth (S. cerevisiae deletion strains, locus YOR106W, strain vam3, stronger effect = lower value): 0.709 (active) | normalized growth (S. cerevisiae deletion strains, locus YOR136W, strain idh2, stronger effect = lower value): 0.988 | normalized growth (S. cerevisiae deletion strains, locus YOR144C, strain elg1, stronger effect = lower value): 0.993 | normalized growth (S. cerevisiae deletion strains, locus YOR184W, strain ser1, stronger effect = lower value): 0.946 | normalized growth (S. cerevisiae deletion strains, locus YOR231W, strain MKK1, stronger effect = lower value): 0.953 | normalized growth (S. cerevisiae deletion strains, locus YOR265W, strain rbl2, stronger effect = lower value): 0.964 | normalized growth (S. cerevisiae deletion strains, locus YOR270C, strain vph1, stronger effect = lower value): 0.503 (active) | normalized growth (S. cerevisiae deletion strains, locus YOR290C, strain snf2, stronger effect = lower value): 0.869 | normalized growth (S. cerevisiae deletion strains, locus YOR316C, strain cot1, stronger effect = lower value): 0.989 | normalized growth (S. cerevisiae deletion strains, locus YPL051W, strain arl3, stronger effect = lower value): 0.831 (active) | normalized growth (S. cerevisiae deletion strains, locus YPL078C, strain atp4, stronger effect = lower value): 0.925 | normalized growth (S. cerevisiae deletion strains, locus YPL106C, strain sse1, stronger effect = lower value): 0.942 | normalized growth (S. cerevisiae deletion strains, locus YPL240C, strain hsp82, stronger effect = lower value): 1.01 | normalized growth (S. cerevisiae deletion strains, locus YPL256C, strain CLN2, stronger effect = lower value): 1.01 | normalized growth (S. cerevisiae deletion strains, locus YPR119W, strain clb2, stronger effect = lower value): 0.991 | normalized growth (S. cerevisiae deletion strains, locus YPR141C, strain kar3, stronger effect = lower value): 0.96 | normalized growth (S. cerevisiae deletion strains, locus YPR163C, strain tif3, stronger effect = lower value): 0.987 | normalized growth (S. cerevisiae deletion strains, locus YPR167C, strain met16, stronger effect = lower value): 0.998 | normalized growth (S. cerevisiae deletion strains, strain wtn01, stronger effect = lower value): 0.945 | normalized growth (S. cerevisiae strains, strain wild type, stronger effect = lower value): 0.874 (active)

From PubChem BioAssay AID1159580 (chemical genetic matrix, 2015)
